Measured values as given in paper PMC7826789 (International Journal of Molecular Sciences, 2021).

In the case of `COc1cc(-c2cncc(-c3cnn(C4CCNCC4)c3)c2)cc(OC)c1OC` [K05908], the Kinases covered (TGFBR1) is reported as “TGFBR1”.
`Cc1ccc(-c2cc(-c3c[nH]nc3-c3ccccn3)ccn2)cc1` [GW684088] was tested, and the Kinases covered (TGFBR1) was “TGFBR1”.
With `CCn1cc(-c2ccnc3[nH]c(-c4cccc(CN(C)C)c4)cc23)c(-c2ccc(NC(=O)N(C)C)cc2)n1` [GSK1070916] the Kinases covered (TIE2) was “TIE2”.
With `CCS(=O)(=O)c1ccc(OC)c(Nc2ncc(-c3cccc(OC)c3)o2)c1` [GW580509X] the Kinases covered (TNK1) was “TNK1”.
With `COc1cc(N2CCN(C)CC2)ccc1Nc1ncc2c(n1)N(C)c1ccccc1C(=O)N2` [XMD8-87] the Kinases covered (TNK2) was “TNK2”.
For `CNS(=O)(=O)c1ccc(N(C)C)c(Nc2ncnc3cc(OC)c(OC)cc23)c1` [GSK114], the Kinases covered (TNNI3K) was “TNNI3K”.
With `CC(=O)c1c(C)c2cnc(Nc3ccc(N4CCNCC4)cn3)nc2n(C2CCCC2)c1=O` [PFE-PKIS 32] the Kinases covered (TTK) was “TTK”.
With `CCS(=O)(=O)c1ccc(OC)c(Nc2ncc(-c3cccc(F)c3)o2)c1` [GW621970X] the Kinases covered (YES) was “YES”.
